Bioassay records deposited in PubChem BioAssay by National Center for Advancing Translational Sciences (NCATS).
Compounds with a hit are over-represented: about 2.4% of the library has one in this group of screens.
Pol eta inh: blocks human DNA polymerase eta activity | Potency, µM (doses to about 114 µM), without a hit: at the top dose activity change, negative = inhibition, hits mostly inhibitors | AID 588591 | 390,000 compounds, 1.2% hits | recombinant Pol eta, fluorescent DNA replication assay; further: potency means the concentration at half of the fitted maximal effect; on the % scale 0 is the no-effect control and ±100 the full control effect
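Fluorescent replication assay: 50 nM final substrate added after a 15 min room-temperature compound preincubation with 10 nM enzyme. Signal taken at 0 min and again at 10 min.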
WRN helicase inh: inhibitors of human WRN helicase | Q14191 | WRN helicase unwinding, fluorescent forked duplex, kinetic | Potency, µM (titrated, usually from 114 µM), inactives show at the top dose activity change, negative = inhibition, most hits filed as inhibitors | 360,000 compounds, 0.46% hits | AID 651768; further: potency means the concentration at half of the fitted maximal effect; on the % scale 0 is the no-effect control and ±100 the full control effect; nearly all actives have a fitted effect of over 55% in size
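Screening of the MLSMR collection measured strand separation of a quenched forked DNA duplex (100 nM) by 20 nM WRN with 2 mM ATP, all final. Compounds were preincubated with enzyme 15 min at room temperature.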
POLI inh: DNA polymerase iota (human) inhibition | AID 588590 | Pol iota fluorescent replication assay, 10 min | 390,000 compounds, 1% hits | Potency, µM (highest dose often 115 µM), without a hit: at the highest dose activity, negative = inhibition, usual class: inhibitors | Q9UNA4; further: potency means the concentration at half of the fitted maximal effect
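Pol iota at 10 nM preincubated 15 min with compounds at room temperature; reaction started with fluorescent substrate, 50 nM final. Fluorescence read kinetically at 0 and 10 min; buffer-only wells as negative control.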
Pol kappa inh: blocks human DNA polymerase kappa activity | 400,000 compounds, 0.53% hits | purified Pol kappa, fluorescent DNA synthesis assay, 10 min | Potency, µM (titrated, usually from 107 µM), for inactives: top-dose activity, negative = inhibition, most hits filed as inhibitors | Q9UBT6; further: potency means the concentration at half of the fitted maximal effect; on the % scale 0 is the no-effect control and ±100 the full control effect
Target sequence (Q9UBT6 whole entry, looked up): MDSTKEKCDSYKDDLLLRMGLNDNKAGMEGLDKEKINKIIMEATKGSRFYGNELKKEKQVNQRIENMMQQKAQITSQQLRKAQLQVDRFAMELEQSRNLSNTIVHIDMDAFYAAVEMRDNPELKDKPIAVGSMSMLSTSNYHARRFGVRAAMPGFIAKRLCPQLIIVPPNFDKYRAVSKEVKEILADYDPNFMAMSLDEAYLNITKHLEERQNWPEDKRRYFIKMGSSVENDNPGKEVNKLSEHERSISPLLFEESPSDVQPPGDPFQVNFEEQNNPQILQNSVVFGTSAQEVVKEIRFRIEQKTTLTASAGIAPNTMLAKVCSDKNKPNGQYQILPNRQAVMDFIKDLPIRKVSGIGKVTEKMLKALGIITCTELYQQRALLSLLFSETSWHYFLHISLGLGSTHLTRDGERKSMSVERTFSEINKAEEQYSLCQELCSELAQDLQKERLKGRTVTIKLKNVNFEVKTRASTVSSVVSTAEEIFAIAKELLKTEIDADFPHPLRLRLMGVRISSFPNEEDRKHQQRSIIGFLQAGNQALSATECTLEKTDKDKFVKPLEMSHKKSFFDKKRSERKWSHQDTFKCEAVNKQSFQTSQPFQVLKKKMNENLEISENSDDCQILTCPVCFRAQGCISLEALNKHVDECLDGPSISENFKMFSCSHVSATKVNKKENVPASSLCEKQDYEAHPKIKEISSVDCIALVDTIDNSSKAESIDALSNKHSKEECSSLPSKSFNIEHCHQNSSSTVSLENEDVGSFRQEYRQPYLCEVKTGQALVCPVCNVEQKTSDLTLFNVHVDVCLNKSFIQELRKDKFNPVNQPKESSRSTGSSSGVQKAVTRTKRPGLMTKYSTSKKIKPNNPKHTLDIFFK
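Fluorescent qHTS in 1536-well format: enzyme (10 nM) and compound sat 15 min at room temperature before 50 nM substrate (final) was added. Signal taken at 0 and 10 min; no-enzyme buffer wells were negative controls.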
FEN1 inhibitor: inhibitors of human flap endonuclease 1 | Potency, µM (titrated, usually from 114 µM), without a hit: at the highest dose activity change, negative = inhibition, most hits filed as inhibitors | Recombinant FEN1 flap cleavage, fluorescence, 15 min | 390,000 compounds, 0.35% hits; further: potency means the concentration at half of the fitted maximal effect; on the % scale 0 is the no-effect control and ±100 the full control effect; nearly all actives have a fitted effect of over 65% in size
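In this screen, 50 nM flap DNA substrate was added to 10 nM FEN1 pretreated with compound for 15 min at room temperature; cleavage was followed with reads at 0 and 15 min, and Hill fitting gave concentration–response parameters.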
Pol beta inh-1: DNA polymerase beta (human) inhibition. AID 485314. Pol beta primer extension/strand displacement, fluorescence kinetic. P06746. 340,000 compounds, 1.3% hits. Potency, µM (top dose mostly 114 µM), for the others: top-dose activity change, negative = inhibition, actives largely listed as inhibitors; further: potency means the concentration at half of the fitted maximal effect; on the % scale 0 is the no-effect control and ±100 the full control effect
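Kinetic readout of DNA synthesis with strand displacement by Pol beta. Compound and 10 nM enzyme sit 15 min at room temperature; 50 nM substrate starts the reaction, read immediately and at 10 min.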
Pol beta inh-2: Human Pol beta inhibitor hit validation. 250 compounds, 87% hits. Pol beta primer extension/strand displacement, fluorescence kinetic. shares compounds with Pol beta inh-1. Potency, µM, most hits filed as inhibitors; calls by dose curve; further: potency means the concentration at half of the fitted maximal effect
Klenow counter: Klenow polymerase inhibition, pol beta selectivity check; shares compounds with Pol beta inh-1; 250 tested, under 10 active; activity change, negative = inhibition, % at 57.1 µM; Klenow exo- polymerase counter-screen, fluorescent DNA substrate
HIV RT counter: inhibits HIV-1 reverse transcriptase in counter-screen; shares compounds with Pol beta inh-1; HIV-1 RT polymerase activity, counter-screen; activity % (negative = inhibition, positive = activation), % at 57.1 µM; 250 tested, under 10 active; AID 540301
POLB valid: validation of human DNA polymerase beta inhibitors; 110 compounds, 91% hits; AID 540325; shares compounds with Pol beta inh-1; inhibition, % at 10 µM; radiolabeled primer extension gel assay, phosphorimager;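 active means inhibition at 10 µM of 30% or more; inconclusive means no clear call, values can overlap the other calls; inactive means inhibition at 10 µM under 30%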
Pol iota confirm: Human Pol iota inhibitor confirmatory assay. AID 720496. shares compounds with Pol kappa inh. Potency, µM, usual class: inhibitors. 1,500 compounds, 77% hits. Pol iota primer extension, TAMRA/BHQ fluorescence; further: potency means the concentration at half of the fitted maximal effect
An asterisk follows results filed as active; u = inconclusive; x = no result given; [ ] = remark or other dose. Unless noted, the call rests on the fitted dose curve; in most records, active means well fitted curve in the direction sought with a large enough effect; inconclusive means small, poorly fitted or top-dose-only effect, or another doubt; inactive means no such curve, though single readings can be large; an effect the other way counts as inactive or inconclusive.

SMILES	Pol eta inh	WRN helicase inh	POLI inh	Pol kappa inh	FEN1 inhibitor	Pol beta inh-1	Pol beta inh-2	Klenow counter	HIV RT counter	POLB valid	others
COc1cc2c(C(=O)N3CCN(c4ccc(F)cc4)CC3)cn(CC(C)C)c(=O)c2cc1OC	-13%	x	24%	1%	-4%	2%	x	x	x	x
COc1ccc(NC(C)=O)cc1NC(=O)CSc1nc2ncccc2[nH]1	-14%	u	2%	-9%	-9%	-7%	x	x	x	x
CCOc1ccc(C(=O)Nc2ccc(NC(=O)c3ccccc3)c(C)c2)cc1[N+](=O)[O-]	-23%	-28%	153%	-2%	-4%	20µM*	18*	-3	42	x
O=C(COC(=O)C1CCN(S(=O)(=O)c2cc([N+](=O)[O-])ccc2Cl)CC1)Nc1ncc(Cl)cc1Cl	8.9µM*	u	u	79µM*	-18%	8.9µM*	28*	-11	-23	86*
N#Cc1c(=O)c2nc(NCCCO)ncc2n2c(=O)c3ccccc3[nH]c12	40µM*	u	22µM*	-30%	u	11µM*	u	-38	-1	40*
CC1CCc2nc3ncn(Cc4cccc(F)c4)c(=O)c3cc2C1 (stereo not drawn)	-10%	x	71%	-6%[60.1 µM]	-5%	-2%	x	x	x	x
Nc1cccc[n+]1C(c1ccnc2ccccc12)[n+]1ccccc1N	x	x	-27%	-25%	-18%	x	x	x	x	x
CCOC(=O)Cc1ccc(NC(=O)N(Cc2ccc(CC)cc2)Cc2cn[nH]c2-c2ccc(OC)cc2)cc1	-21%	x	-1%	-19%	-22%	7%	x	x	x	x
O=C(Nc1nc2ccc(F)cc2s1)C1CCN(S(=O)(=O)c2cc([N+](=O)[O-])ccc2Cl)CC1	u	-24%	u	-19%	11%	8.9µM*	28*	-26	-4	100*
Cc1ccc(NC(=O)CCl)c(C)c1	-3%	8%	99%	-18%	4%	20%	x	x	x	x
CC(NC(=O)COc1ccc(/C=N/NC(=O)C(=O)Nc2ccccc2Br)cc1)c1ccccc1 (stereo not drawn)	u	-16%	u	9%	5%	32µM*	x	x	x	x
COC(=O)c1ccc(C2c3c(oc4cc(C)c(C)cc4c3=O)C(=O)N2c2ccccn2)cc1 (stereo not drawn)	-2%	x	4%	4%	19%	-9%	x	x	x	x
CC(C)CCNC(=O)c1ccc2nc(Cc3ccccc3)oc2c1	-25%	x	22%	-4%[60.1 µM]	2%	2%	x	x	x	x
Cc1ccc(Nc2c(-c3ccc(C)s3)nc3cccc(C)n23)cc1	x	x	45%	-4%	-9%	x	x	x	x	x
O=[N+]([O-])c1cccc(CNC2CCCCCC2)c1	-11%	10%	122%	0%	-2%	28µM*	x	x	x	x
CC1N(C)c2cc(NC(=O)c3ccco3)ccc2C1(C)C (stereo not drawn)	u	50µM*	u	u	u	20µM*	u	-36	-8	x
COc1ccccc1-c1nnc2n1N=C(c1ccc(O)c(O)c1)CS2	8.9µM*	22µM*	13µM*	25µM*	-6%	4µM*	25*	-22	-15	37*
COc1ccccc1N1CCN(C(=O)c2cc3c(s2)CCC3)CC1	u	-25%	-29%	-27%	11%	7.9µM*	u	11	10	74*
COc1ccc(CCNC(=O)c2nnn(CC(=O)Nc3ccc(C)cc3C)c2N)cc1OC	u	-16%	35µM*	-42%	0%	0.56µM*	25*	-1	16	52*	Pol iota confirm=u
CC(=O)c1sc2nc(-c3ccco3)ccc2c1N	28µM*	u	5µM*	79µM*	u	13µM*	x	x	x	x
CCC(=O)N1CCCc2cc(S(=O)(=O)N3CCC(C(=O)Nc4ccccc4CC)CC3)ccc21	-7%	x	-13%	-6%[60.1 µM]	2%	4%	x	x	x	x
O=C(Nc1cccc(-c2nc3ccccc3[nH]2)c1)c1cccc(NC(=O)c2ccco2)c1	50µM*	-30%	u	u	u	13µM*	32*	-9	62	x
Cc1cccc(Nc2nn3c(=O)c4ccccc4nc3s2)c1	u	-24%	u	u	0%	10µM*	4*	-7	27	x
Cc1cccc(N=C2NC(=O)S/C2=C\c2ccco2)c1	u	-27%	35µM*	79µM*	-26%	u	x	x	x	x
O=C(Nc1ccc(Br)cc1F)N1CCC2(CC1)Oc1ccccc1C(=O)N2Cc1ccccc1F	x	x	18%	-3%	-5%	24%	x	x	x	x
SMILES	Pol eta inh	WRN helicase inh	POLI inh	Pol kappa inh	FEN1 inhibitor	Pol beta inh-1	Pol beta inh-2	Klenow counter	HIV RT counter	POLB valid	others
O=C(C[n+]1cccc(Br)c1)c1ccc(F)cc1	x	x	-24%	0%	11%	x	x	x	x	x
O=c1[nH]c(C(Cl)Cl)nc2sc3c(c12)CCN(Cc1ccccc1)C3	40µM*	-36%	u	u	-32%	13µM*	16*	-5	4	x
CCOc1ccc(C2C(=O)N(C3CCCCC3)CC(=O)N2Cc2ccccc2OC)cc1OC (stereo not drawn)	-6%	x	-3%	-1%[60.1 µM]	-7%	u	x	x	x	x
CCOc1ccc(C(=O)/C=C/Nc2ccc(S(=O)(=O)Nc3cc(C)nc(C)n3)cc2)cc1	u	-18%[57.1 µM]	40µM*	-32%	-17%	8.9µM*	35*	-36	1	69*
Fc1ccc(-c2nc3ccccc3c3nc4ccccc4n23)cc1	-8%	-7%	0%	1%	5%	1%	x	x	x	x
COC(=O)c1nn(-c2ccc3c(c2)OCO3)cc1O	-12%	0%	-2%	-9%	-1%	32%	x	x	x	x
CCn1cc(C(=O)NCc2ccco2)c(=O)c2cc(F)c(N3CCN(C(=O)c4ccco4)CC3)cc21	u	u	u	u	-11%	14µM*	u	-36	33	x
